# Results reported in PubChem BioAssay.
# The source made the active and inactive calls.
# Experiments:
# [1] = small molecules captured by biotinylated probe aFSTL3 – biochemical, small-molecule microarray, fluorescence 635/667, stem cell growth factor project, primary screen (AID 1064); conditions: higher = more signal;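 note: measures binding of the biotinylated anti-FSTL3 antibody to printed compounds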
# [2] = binders from COS7 lysate, DM2A8 probe, primary screen, torsin A project, cell lysate, small-molecule microarray, fluorescence 635/667 (AID 1065); conditions: higher = more signal, COS7 lysate expressing mutant human TOR1A
# [3] = small molecules captured by biotinylated probe aFGF2 – biochemical, small-molecule microarray, fluorescence 635/667, stem cell growth factor project, primary screen (AID 1067); conditions: higher = more signal;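 note: measures binding of biotinylated aFGF2 protein to printed compounds on slides; z-score merges feature fluorescence and signal-to-noise across triplicate slides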
# [4] = small molecules captured by biotinylated probe aFGF10 – biochemical, small-molecule microarray, fluorescence 635/667, stem cell growth factor project, primary screen (AID 1071); conditions: higher = more signal;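 note: score merges 667 nm spot intensity and signal to noise from triplicate slides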
# [5] = target: Neurogenic locus notch homolog protein 2 (Homo sapiens) (UniProt Q04721); test: small molecules binding Notch2 protein – biochemical, small-molecule microarray, 635 nm fluorescence, stem cell growth factors, primary screen (AID 1073); conditions: higher = more signal
# [6] = target: Pro-neuregulin-1, membrane-bound isoform (Homo sapiens) (UniProt Q02297); test: small molecules binding neuregulin-1 protein – biochemical, small-molecule microarray, fluorescence 635/667, psychiatric disease protein project, primary screen (AID 1075); conditions: NRG1 binding, 635 nm fluorescence, higher = more signal;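 note: score combines 667 nm spot fluorescence with signal to noise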
# Pro-neuregulin-1, membrane-bound isoform (Homo sapiens), sequence (Q02297 whole entry, looked up, the tested form may be a part, canonical isoform): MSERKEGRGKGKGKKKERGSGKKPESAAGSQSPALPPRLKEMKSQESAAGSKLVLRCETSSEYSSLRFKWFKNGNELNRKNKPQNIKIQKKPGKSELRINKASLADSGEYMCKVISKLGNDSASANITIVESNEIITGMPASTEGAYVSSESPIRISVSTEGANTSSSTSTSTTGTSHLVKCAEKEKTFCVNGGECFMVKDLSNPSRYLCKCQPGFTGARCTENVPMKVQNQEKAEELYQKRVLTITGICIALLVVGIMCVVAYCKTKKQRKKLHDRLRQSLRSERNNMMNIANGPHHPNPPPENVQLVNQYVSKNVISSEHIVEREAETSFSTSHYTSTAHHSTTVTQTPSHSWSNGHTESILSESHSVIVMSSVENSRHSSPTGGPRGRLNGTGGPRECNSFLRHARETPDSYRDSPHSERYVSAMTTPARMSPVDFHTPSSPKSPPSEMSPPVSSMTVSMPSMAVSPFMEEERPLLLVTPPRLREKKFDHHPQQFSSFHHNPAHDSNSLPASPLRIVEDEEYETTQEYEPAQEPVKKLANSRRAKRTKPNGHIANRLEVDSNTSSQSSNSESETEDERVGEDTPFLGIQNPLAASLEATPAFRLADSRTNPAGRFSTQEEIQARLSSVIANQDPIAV
# [7] = tested on: Neuregulin-1 EGF-like domain; test: small molecules binding NRG1 EGF domain – biochemical, small-molecule microarray, 635 nm fluorescence, primary screen (AID 1081); conditions: higher = more signal;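 note: binding of the protein to compounds printed on small-molecule microarray slides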
# [8] = FRG1 expression reporter modulators in myotubes – cell-based, C2C12 myotubes, firefly/Renilla luciferase, luminescence, FRG1 inhibition for FSHD, primary screen (AID 1084); conditions: FRG1 promoter luciferase, higher = more signal, called active from +8 up or from −8 down
# [9] = small molecules captured by biotinylated probe aFST – biochemical, small-molecule microarray, fluorescence 635/667, stem cell growth factor project, primary screen (AID 1086); conditions: higher = more signal;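 note: score merges 667 nm fluorescence with signal-to-noise of each printed compound spot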
# [10] = binders of probe aHhip on microarray, primary screen, stem cell growth factor project, biochemical, small-molecule microarray, fluorescence 635/667 (AID 1087); conditions: higher = more signal;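 note: score merges spot fluorescence at 667nm with spot signal to noise ratio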
# [11] = tested on: PRMT1 (protein arginine N-methyltransferase 1); test: small molecules binding arginine methyltransferase PRMT1 – biochemical, small-molecule microarray, 635 nm fluorescence, primary screen (AID 1088); conditions: higher = more signal;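 note: binding of Prmt1 protein to compounds spotted on small-molecule microarray slides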
# [12] = growth effects on S. cerevisiae YJM789 – YJM789 clinical isolate, OD600, 24 h, basal, primary screen (AID 1089); conditions: higher = more signal, called active from +8 up or from −8 down;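 note: growth of clinical yeast isolate S. cerevisiae YJM 789 seeded 1000 cells per well; test concentration not given here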
# [13] = S. pombe growth modifiers, basal conditions – strain 972, OD600, 24 h, no modulator, primary screen (AID 1090);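 note: basal condition with compound alone and no growth modifier present; test concentration not given here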; conditions: S. pombe 972 growth, higher = more signal, called active from +8 up or from −8 down
# [14] = budding yeast growth modifiers under rapamycin – strain BY4716, OD600, 96 h, primary screen (AID 1091); note: test concentration not given here; conditions: S. cerevisiae BY4716 + rapamycin, higher = more signal, called active from +8 up or from −8 down
# [15] = target: Torsin-1A-interacting protein 2 (Homo sapiens) (UniProt Q8NFQ8); test: small molecules binding lysate-expressed LULL1 – cell lysate, human LULL1 lysate, 635/667 nm fluorescence, primary screen (AID 1092); conditions: small-molecule microarray, hLULL1 lysate binding, 635 nm fluorescence; higher = more signal;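 note: probe is lysate of COS7 cells overexpressing human LULL1; score merges per-feature 667 nm fluorescence with signal-to-noise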
# Torsin-1A-interacting protein 2 (Homo sapiens), sequence (Q8NFQ8 whole entry, looked up): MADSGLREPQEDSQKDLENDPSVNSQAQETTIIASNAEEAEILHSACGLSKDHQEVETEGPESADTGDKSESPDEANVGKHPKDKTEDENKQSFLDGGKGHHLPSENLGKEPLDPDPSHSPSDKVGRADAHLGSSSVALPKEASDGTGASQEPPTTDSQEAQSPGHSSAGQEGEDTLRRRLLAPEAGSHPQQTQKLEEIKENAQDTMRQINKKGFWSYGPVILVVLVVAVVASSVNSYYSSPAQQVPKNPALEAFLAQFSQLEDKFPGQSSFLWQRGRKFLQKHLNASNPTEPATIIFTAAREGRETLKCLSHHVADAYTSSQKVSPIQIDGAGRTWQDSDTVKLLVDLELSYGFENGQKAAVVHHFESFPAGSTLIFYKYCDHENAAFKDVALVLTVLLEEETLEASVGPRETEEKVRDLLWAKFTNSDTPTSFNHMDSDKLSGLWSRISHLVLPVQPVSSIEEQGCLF
# [16] = optical density change of DRC41 E. coli – strain DRC41, OD650, 24 h, E. coli filamentation project, primary screen (AID 1093);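 note: MC1000 strain lacking acrAB efflux and sulA so SOS filamentation is blocked; test concentration not given here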; conditions: E. coli DRC41 growth, higher = more signal, called active from +8 up or from −8 down
# [17] = probe aLefty2 binding to arrayed compounds – biochemical, biotinylated probe, 635/667 nm fluorescence, primary screen (AID 1094); conditions: small-molecule microarray, higher = more signal;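 note: score merges spot fluorescence near 667 nm with spot signal-to-noise ratio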
# [18] = tested on: Noggin (protein binding on small-molecule microarray); test: small molecules binding Noggin protein – biochemical, 635/667 nm fluorescence, primary screen (AID 1095); conditions: 635 nm fluorescence, higher = more signal;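 note: score merges 667 nm feature fluorescence with signal to noise over triplicate slides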
# [19] = target: Neurogenic locus notch homolog protein 3 (Homo sapiens) (UniProt Q9UM47); test: small molecules binding NOTCH3 protein – biochemical, 635/667 nm fluorescence, primary screen (AID 1096); conditions: small-molecule microarray, 635 nm fluorescence, higher = more signal
# Neurogenic locus notch homolog protein 3 (Homo sapiens), sequence (Q9UM47 whole entry, looked up): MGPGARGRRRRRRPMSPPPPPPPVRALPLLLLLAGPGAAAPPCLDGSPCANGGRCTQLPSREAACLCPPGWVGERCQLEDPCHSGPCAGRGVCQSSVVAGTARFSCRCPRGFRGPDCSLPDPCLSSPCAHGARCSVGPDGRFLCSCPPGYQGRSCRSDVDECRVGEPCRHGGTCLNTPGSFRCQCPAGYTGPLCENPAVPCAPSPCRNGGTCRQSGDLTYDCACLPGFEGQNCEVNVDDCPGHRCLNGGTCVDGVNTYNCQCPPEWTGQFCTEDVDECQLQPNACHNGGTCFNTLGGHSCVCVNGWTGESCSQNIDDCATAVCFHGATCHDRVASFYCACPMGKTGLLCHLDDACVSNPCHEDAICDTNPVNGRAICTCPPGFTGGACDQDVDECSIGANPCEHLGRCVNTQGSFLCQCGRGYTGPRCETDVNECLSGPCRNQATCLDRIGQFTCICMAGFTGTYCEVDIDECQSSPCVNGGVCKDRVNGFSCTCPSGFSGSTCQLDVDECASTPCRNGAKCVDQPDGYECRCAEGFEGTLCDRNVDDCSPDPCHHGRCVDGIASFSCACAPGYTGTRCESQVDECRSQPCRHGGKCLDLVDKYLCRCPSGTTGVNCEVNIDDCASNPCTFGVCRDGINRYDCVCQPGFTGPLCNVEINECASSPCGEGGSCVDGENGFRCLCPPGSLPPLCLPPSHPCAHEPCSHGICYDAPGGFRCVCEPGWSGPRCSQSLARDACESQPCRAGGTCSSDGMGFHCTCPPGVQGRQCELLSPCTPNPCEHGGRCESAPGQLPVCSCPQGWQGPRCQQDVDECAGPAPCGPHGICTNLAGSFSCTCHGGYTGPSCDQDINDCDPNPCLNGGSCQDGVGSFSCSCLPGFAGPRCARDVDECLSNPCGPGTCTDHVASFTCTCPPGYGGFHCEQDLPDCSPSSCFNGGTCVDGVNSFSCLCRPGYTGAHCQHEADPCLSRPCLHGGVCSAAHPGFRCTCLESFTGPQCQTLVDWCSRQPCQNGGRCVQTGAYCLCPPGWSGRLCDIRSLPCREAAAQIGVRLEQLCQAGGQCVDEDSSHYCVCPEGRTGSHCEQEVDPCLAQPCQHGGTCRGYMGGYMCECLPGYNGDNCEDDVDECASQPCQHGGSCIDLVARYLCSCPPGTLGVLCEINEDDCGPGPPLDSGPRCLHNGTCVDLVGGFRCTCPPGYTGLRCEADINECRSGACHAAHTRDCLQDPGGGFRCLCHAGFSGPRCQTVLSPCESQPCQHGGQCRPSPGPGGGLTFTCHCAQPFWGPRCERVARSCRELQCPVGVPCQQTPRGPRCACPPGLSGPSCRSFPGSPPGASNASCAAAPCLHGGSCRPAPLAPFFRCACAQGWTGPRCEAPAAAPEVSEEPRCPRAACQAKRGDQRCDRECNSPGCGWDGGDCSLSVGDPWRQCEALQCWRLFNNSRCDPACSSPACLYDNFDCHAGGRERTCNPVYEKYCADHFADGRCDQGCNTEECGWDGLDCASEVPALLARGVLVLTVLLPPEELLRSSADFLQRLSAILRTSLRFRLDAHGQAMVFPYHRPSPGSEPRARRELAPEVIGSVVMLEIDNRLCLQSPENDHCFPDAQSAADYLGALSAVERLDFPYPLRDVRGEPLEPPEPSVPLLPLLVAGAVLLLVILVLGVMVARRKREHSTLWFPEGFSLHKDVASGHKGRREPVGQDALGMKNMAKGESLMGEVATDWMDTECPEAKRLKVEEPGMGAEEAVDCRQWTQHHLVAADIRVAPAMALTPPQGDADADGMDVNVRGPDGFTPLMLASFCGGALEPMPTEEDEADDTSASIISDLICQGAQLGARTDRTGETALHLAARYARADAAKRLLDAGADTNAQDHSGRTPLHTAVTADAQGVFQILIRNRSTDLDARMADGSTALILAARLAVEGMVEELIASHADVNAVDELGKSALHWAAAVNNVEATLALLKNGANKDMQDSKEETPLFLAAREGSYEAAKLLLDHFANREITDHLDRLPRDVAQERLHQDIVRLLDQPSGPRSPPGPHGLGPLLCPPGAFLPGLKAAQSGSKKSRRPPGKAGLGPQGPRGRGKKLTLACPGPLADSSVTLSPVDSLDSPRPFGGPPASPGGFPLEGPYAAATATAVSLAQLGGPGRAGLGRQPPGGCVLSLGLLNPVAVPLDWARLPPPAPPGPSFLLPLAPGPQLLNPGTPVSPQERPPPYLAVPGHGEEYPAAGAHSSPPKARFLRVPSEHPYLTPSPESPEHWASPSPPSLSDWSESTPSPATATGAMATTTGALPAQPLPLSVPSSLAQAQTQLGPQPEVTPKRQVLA
# [20] = probe aEGFR binding to arrayed compounds – biochemical, biotinylated probe, 635/667 nm fluorescence, primary screen (AID 1097); conditions: small-molecule microarray, higher = more signal;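 note: probe is a biotinylated anti-EGFR antibody binding compounds printed on slides; score combines fluorescence near 667 nm and signal to noise of each spot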
SMILES,composite z-score [1],composite z-score [2],composite z-score [3],composite z-score [4],composite z-score [5],composite z-score [6],composite z-score [7],z-score [8],composite z-score [9],composite z-score [10],composite z-score [11],z-score [12],z-score [13],z-score [14],composite z-score [15],z-score [16],composite z-score [17],composite z-score [18],composite z-score [19],composite z-score [20]
CN(C)C(=O)[C@@]1(Cc2ccccc2N=[N+]=[N-])N=C(c2ccc(OCCCO)cc2)O[C@H]1c1ccccc1CN=[N+]=[N-],0.832,2.05,0.0914,0.665,1.56,1.56,1.23,-2.27 (inactive),0.961,0.0274,1.56,-1.92 (inactive),-1.62 (inactive),1.62 (inactive),3.57,0.859 (inactive),0.839,1.35,1.06,0.355
COc1cccc([C@H]2N[C@H](C(=O)O)CC[C@@H]2C)c1,-0.356,0.0291,-0.0885,-0.42,0.238,-0.0739,-0.212,-0.0831 (inactive),0.425,-0.127,-0.158,-0.535 (inactive),-0.823 (inactive),0.48 (inactive),0.0605,0.395 (inactive),-0.23,0.002,0.202,-0.139
CO[C@H]1COC(=O)[C@@H](C)COC(=O)[C@H](Cc2ccccc2)NC(=O)CC=C[C@H]1C,-0.678,0.995,-0.107,0.131,-0.26,-0.323,-0.703,-0.117 (inactive),0.267,0.0216,0.525,-0.662 (inactive),-1.25 (inactive),-0.544 (inactive),-0.274,0.331 (inactive),-0.302,1.26,0.722,-0.188
CCOC(=O)C1=CC[C@@H](c2ccccc2)N(S(=O)(=O)c2ccc(C)cc2)[C@H]1C,-0.386,1.09,0.0257,1.11,1.59,1.45,1.12,-2.8 (inactive),0.691,-0.0994,1.53,0.889 (inactive),-0.212 (inactive),2.81 (inactive),3.41,-0.607 (inactive),0.0018,0.672,1.09,0.114
CO[C@@H]1COC(=O)[C@@H]2CCCN2C(=O)CC=C[C@@H](C)[C@H](OC)COC(=O)[C@@H]2CCCN2C(=O)CC=C[C@H]1C,-0.614,0.164,-0.113,0.0311,-0.545,-0.312,0.732,0.47 (inactive),-0.0975,0.347,1.11,-0.0171 (inactive),-1.05 (inactive),-0.258 (inactive),-0.522,1.1 (inactive),-0.166,1.14,-0.325,-0.0332
C=C(CCCC)C(=O)CC[C@@H](OC(=O)c1cccnc1)c1cccc(OCCO)c1,0.116,0.908,0.0766,1.07,-0.552,0.544,0.586,0.197 (inactive),0.344,-0.0645,1.12,-0.323 (inactive),-2.6 (inactive),-0.2 (inactive),0.136,0.493 (inactive),-0.186,0.491,0.145,-0.145
COCCOC(=O)N1C(=O)[C@@]2(c3cc(C#CC4=CCCCC4)ccc31)[C@H](C(=O)NC[C@H](O)c1ccccc1)[C@H]1C(=O)O[C@H](c3ccccc3)[C@H](c3ccccc3)N1[C@@H]2c1ccccc1OCCO,0.462,0.333,0.126,0.467,1.15,0.616,1.09,-0.0011 (inactive),0.881,0.259,1.56,2.24 (inactive),1.79 (inactive),4.71 (inactive),1.91,-0.0963 (inactive),0.306,1.13,1.07,-0.0316
O=C1C2C=CC(C(O)c3ccccc3)N(n3cnnc3)C2C(=O)N1Cc1ccccc1 (stereo not given),0.43,-0.399,-0.0598,0.118,0.729,1.33,0.544,-1.43 (inactive),0.364,-0.16,0.345,-1.3 (inactive),0.264 (inactive),-0.881 (inactive),1.28,-0.734 (inactive),0.116,-0.0596,-0.163,-0.0112
COC(=O)C[C@H]1O[C@]2(C(=O)N(Cc3ccccc3)c3ccc(I)cc32)[C@@H](C)[C@@H]1[Si](C)(C)c1ccc(OC)cc1,0.224,-0.529,-0.22,0.262,-0.385,-0.121,-0.241,0.184 (inactive),-0.145,-0.16,-0.949,0.595 (inactive),0.676 (inactive),1.58 (inactive),-0.484,-0.556 (inactive),-0.0561,-0.598,-0.625,-0.101
CCC(=O)[C@]12O[C@@]3([C@@H]4C(=O)OCC[C@@H]41)N(CC)C(C)=C(C(=O)OC)[C@@H](c1ccccc1)N3C2=O,0.162,-0.337,-0.116,0.0911,-0.925,0.0983,0.966,-0.13 (inactive),-0.255,0.176,-0.486,-1.62 (inactive),-1.89 (inactive),-0.153 (inactive),0.155,0.421 (inactive),-0.0928,0.152,-0.37,-0.0818
